Our source for the B-score values is PubChem BioAssay AID2227 (Johns Hopkins Ion Channel Center, 2009).

Out of some 310,000 compounds screened, about 1,300 (0.42%) were called active.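 Rule for the calls: active = B-score of calcium response area above 5 SD of library B-scores, with initial fluorescence ratio within 5 SD of library; inactive = the rest.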 The full list was thinned out, with actives kept by preference.

For the assay, the target named is Short transient receptor potential channel 4 (Mus musculus) (UniProt Q9QUQ5). Description: TRPC4 channel potentiators under submaximal DAMGO – cell-based, mouse TRPC4beta, HEK293 mu-opioid, Fluo-4 calcium, primary screen (AID 2227).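 For B-score: B-score of integrated fluorescence ratio over time as area under calcium response.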 The following applies: DAMGO EC20, Fluo-4 Ca2+ flux, at 10 µM; active compounds read high. A general note: A change in cytosolic calcium serves as a functional read-out for many receptors and channels.
Sequence of Short transient receptor potential channel 4 (Mus musculus) (Q9QUQ5 whole entry, looked up): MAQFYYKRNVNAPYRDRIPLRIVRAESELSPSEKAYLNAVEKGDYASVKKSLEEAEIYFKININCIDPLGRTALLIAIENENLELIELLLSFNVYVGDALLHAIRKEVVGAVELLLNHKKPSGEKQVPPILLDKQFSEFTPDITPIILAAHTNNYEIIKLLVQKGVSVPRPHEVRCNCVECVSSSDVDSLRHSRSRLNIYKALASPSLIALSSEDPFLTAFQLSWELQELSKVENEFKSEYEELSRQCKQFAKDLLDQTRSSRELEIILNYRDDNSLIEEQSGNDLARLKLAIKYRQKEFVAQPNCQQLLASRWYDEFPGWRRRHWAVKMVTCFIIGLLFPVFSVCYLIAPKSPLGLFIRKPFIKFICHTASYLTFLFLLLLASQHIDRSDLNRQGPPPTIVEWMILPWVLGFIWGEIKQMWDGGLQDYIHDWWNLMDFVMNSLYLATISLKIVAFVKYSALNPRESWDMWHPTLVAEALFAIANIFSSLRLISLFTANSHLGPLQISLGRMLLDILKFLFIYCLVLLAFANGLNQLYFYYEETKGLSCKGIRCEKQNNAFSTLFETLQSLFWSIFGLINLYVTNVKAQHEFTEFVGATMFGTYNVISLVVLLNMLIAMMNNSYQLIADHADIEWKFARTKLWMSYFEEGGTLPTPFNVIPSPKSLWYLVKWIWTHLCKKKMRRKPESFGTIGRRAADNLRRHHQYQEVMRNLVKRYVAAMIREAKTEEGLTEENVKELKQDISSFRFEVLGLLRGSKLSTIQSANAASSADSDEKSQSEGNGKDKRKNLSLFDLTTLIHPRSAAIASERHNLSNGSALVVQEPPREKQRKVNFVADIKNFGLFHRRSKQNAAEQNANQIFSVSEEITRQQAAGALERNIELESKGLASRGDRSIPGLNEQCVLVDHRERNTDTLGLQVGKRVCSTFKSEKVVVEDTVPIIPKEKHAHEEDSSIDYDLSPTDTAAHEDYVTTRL
As to `CN1CCN(c2cc3c(cc2F)c(=O)c(C(=O)O)cn3CCF)CC1`, the B-score entry was “inactive”. Take `O=c1c2ccccc2oc2nc(C3CCCCC3)n(Cc3ccco3)c(=O)c12`: the B-score was 29 (active). With `CCN1CCN(c2c(Cl)cccc2NC(=O)c2ccc(Br)o2)CC1`, the B-score is 11 (active). Then `CCn1cc(C(=O)N2CCN(Cc3ccc4c(c3)OCO4)CC2)c2cc(OC)c(OC)cc2c1=O`, with “inactive”.

For `COc1cc(/C=C2/SC(=S)N(Cc3ccccc3)C2=O)cc(OC)c1O`, the B-score result was “inactive”. With `O=C(Nc1cccc(F)c1)c1coc(=O)c(Br)c1`, the B-score entry is “inactive”. Turning to `CCn1cc(C(=O)N2CC=C(c3ccccc3)CC2)c(=O)c2ccc(C)nc21`, the B-score result was “inactive”.

Take `COc1nc(NC2CCCCC2)nc(N2CCCCCC2)n1`: the B-score result was “inactive”.

Regarding `O=C(CN1CCN(S(=O)(=O)c2ccc(F)cc2)CC1)Nc1ccccc1F`, the B-score result was “inactive”.

Consider `N#Cc1cc([N+](=O)[O-])ccc1NCC1CCCO1` (configuration not stated), for which the B-score result is “inactive”. As to `N=c1c2c3c(sc2ncn1CCCN1CCOCC1)CCCCC3`, the B-score entry is “inactive”. Regarding `Cc1ccc(Cl)cc1N1CCN(C(=O)c2cccc3c(=O)c(C)c(-c4ccccc4)oc23)CC1`, the B-score was 24 (active). Take `COc1ccc(S(=O)(=O)NCCCc2ccccc2)cc1`: the B-score is 32 (active). Then `NC(=O)C1=C[C@@H](c2csc3ccccc23)C[C@@H](OCc2ccc(CO)cc2)O1`, with “inactive”; and `COC(=O)c1c(NC(=O)CN2CCN(S(=O)(=O)c3ccccc3[N+](=O)[O-])CC2)sc2c1CCC(C)C2` (configuration not stated), with “inactive”. Regarding `CCCCn1c(=S)[nH]c2ccccc2c1=O`, the B-score entry was “inactive”. For the molecule `COCCCNC(=O)/C=C/c1ccc(OCc2c(F)cccc2Cl)cc1`, the B-score entry was “inactive”. Take `Brc1c(CSc2nncc3ccccc23)nc2ccccn12`: the B-score result was “inactive”. As to `Cc1c(C(=O)NCCN2C(=O)S/C(=C\c3cccs3)C2=O)cccc1[N+](=O)[O-]`, the B-score entry was “inactive”. `Cc1cc(NC(=O)CCN2CCN(Cc3ccccc3)CC2)ccc1Br`: the B-score was 20 (active).

`O=C(NCCN1CCOCC1)c1cc(Sc2cccc(Cl)c2)nc2ccccc12`: the B-score result was “inactive”. The entry for `Cc1cccc(N2C(=O)SC(SC(=Nc3ccccc3)Nc3ccccc3)C2=O)c1` (configuration not stated) is “inactive”; for `OC(CNCC1CCCO1)Cn1c2ccc(Br)cc2c2cc(Br)ccc21` (configuration not stated) it is 17 (active).

For `O=C(N/N=C/c1ccc(OCC2COCCO2)cc1)c1ccc(Br)cc1` (configuration not stated), the B-score result is “inactive”.

On to `FC(F)(F)COc1nc(N2CCCCC2)nc(N2CCNCC2)n1`, for which the B-score was 27 (active).

Consider `O=C(c1ccc(NS(=O)(=O)c2ccc3[nH]c(=O)[nH]c3c2)cc1)N1CCCCC1`, for which the B-score entry was “inactive”. Turning to `Cc1cccc(CCNC(=O)Cn2ncc3c([nH]c4ccc(C)cc43)c2=O)c1`, the B-score entry was “inactive”. On to `O=C(NNC(=O)C1C2CCC(C2)C1C(=O)O)c1ccc(Cl)cc1` (configuration not stated), for which the B-score entry is “inactive”. With `Brc1ccccc1/C=N/Nc1nc2ccccc2o1`, the B-score entry is “inactive”. Turning to `CC(=O)c1ccc(N2CCN(C(=O)C3CCN(S(=O)(=O)c4ccc5c(c4)CC(C)N5C(=O)C4CC4)CC3)CC2)cc1` (configuration not stated), the B-score was 19 (active). Then `CCn1cc(C(=O)NCCO)c(=O)c2cc(F)c(N3CCN(C)CC3)cc21`, with “inactive”. Then `O=C(Nc1cccc(Cl)c1)c1cc([N+](=O)[O-])ccc1N1CCN(CCO)CC1`, with “inactive”; and `Cc1ccc(/C=N/NC(=S)Nc2cccc(S(=O)(=O)N(C)C)c2)o1`, with “inactive”; and `COc1ccc(N2CC(C(=O)NCCN3C(=O)S/C(=C\c4cccnc4)C3=O)CC2=O)c(OC)c1` (configuration not stated), with “inactive”. Then `CCc1ccc2c(c1)C1(NN=C(c3ccccc3)S1)C(=O)N2` (configuration not stated), with 11 (active); and `COc1ccccc1OCc1ccc(C(=O)N2CCN(C)CC2)o1`, with “inactive”. For `CC1(C)CC(=O)C(N=Nc2c(F)cccc2F)=C(O)C1`, the B-score result is “inactive”. Turning to `COc1cc(C(=O)N2CCN(C)CC2)cc(OC)c1OC`, the B-score entry was “inactive”. Consider `O=C(NCC(=O)N1CCN(c2ncc(C(F)(F)F)cc2Cl)CC1)c1ccc(Br)o1`, for which the B-score entry was “inactive”. Regarding `C(=N\n1cnnc1)/c1cccnc1`, the B-score entry was “inactive”. Then `COCCCNC(=S)NC(=O)c1ccccc1`, with “inactive”; and `CC(=O)C12CC(C)=C(C)CC1CC1C3CCC4=CC(=O)CCC4(C)C3CCC12C` (configuration not stated), with 11 (active).

For `COc1ccc(CSc2nnnn2-c2ccc(C(=O)O)cc2)cc1`, the B-score entry is “inactive”. For the molecule `CN(C)CCCN(Cc1cc2cc3c(cc2[nH]c1=O)OCCO3)C(=O)NC1CCCCC1`, the B-score entry is “inactive”. Turning to `CCC(C)(C)NC(=O)c1cc([N+](=O)[O-])ccc1N1CCCCC1`, the B-score entry is “inactive”. In the case of `COc1cc(NS(=O)(=O)c2ccc(NC(=S)NC(=O)c3ccccc3)cc2)nc(OC)n1`, the B-score entry was “inactive”. On to `CN(C)CCn1c(=S)[nH]c2ccc(Cl)cc2c1=O`, for which the B-score was 14 (active). The entry for `Cc1ccccc1OC/C(O)=C(\C#N)c1nc2ccccc2[nH]1` is “inactive”; for `COc1ccc(S(=O)(=O)n2cnc3ccccc32)c(C)c1` it is “inactive”; for `N#Cc1ncc(C(F)(F)F)cc1Oc1cccnc1` it is “inactive”. Take `CSc1ccccc1NC(=O)CN(C)CC(=O)Nc1ccc(Cl)cc1[N+](=O)[O-]`: the B-score entry is “inactive”.

Consider `Cc1cccn2c(=O)c(/C=C(\C#N)C(N)=O)c(N3CCCCCC3)nc12`, for which the B-score is 12 (active). In the case of `O=C(c1ccc(Cl)s1)N(Cc1nnc(-c2ccccc2Cl)o1)C1CC1`, the B-score entry is “inactive”.

`CC(=O)O[C@]1(C(C)=O)CC[C@H]2[C@@H]3C=C(C)C4=CC(=O)CC[C@]4(C)[C@H]3CC[C@@]21C`: the B-score result was “inactive”.

For `COCCNC(=S)N1CCC(NC(=O)C23CC4CC(CC(C4)C2)C3)CC1`, the B-score result was “inactive”. On to `CC[C@@H](C)[C@H](NC(=O)CCc1c(C)c2cc3c4c(oc3c(C)c2oc1=O)CCCC4)C(=O)O`, for which the B-score entry is “inactive”.

`CCOC(=O)C1=C(c2ccc(OC)cc2)C(=O)c2ccccc2C1=O`: the B-score entry was “inactive”.

`CC(C)c1c(C(=O)N/N=C/c2ccc(-c3ccccc3)cc2)nnn1-c1nonc1N`: the B-score result is “inactive”. Turning to `Cc1ccc(C)c(CN2CCC(CNC(=O)Nc3ccc(C)c(F)c3)CC2)c1`, the B-score was 10 (active). In the case of `CCCCCCn1cc(C(=O)O)c(=O)c2cc(F)c(N3CCCCC3)cc21`, the B-score is 12 (active). Turning to `O=C1/C(=C\c2ccsc2)NC(=S)N1c1ccccc1`, the B-score entry is “inactive”. In the case of `Clc1ccc(CN2CCN(/N=C/c3cccnc3)CC2)cc1`, the B-score was 12 (active). On to `CCOC(=O)N1CCN(CCC(=O)Nc2ccccc2)CC1`, for which the B-score result was “inactive”. As for `Cc1ncc([N+](=O)[O-])n1CCOC(=O)c1ccc(Br)cc1`, the B-score entry was “inactive”.

For the molecule `Oc1cccc(/C=N/Nc2ccc(Cl)nn2)c1O`, the B-score result is “inactive”.

On to `CC(=O)c1c(C)n(-c2ccc(N(C)C)cc2)c2ccc(OCC(N)=O)cc12`, for which the B-score entry was “inactive”. For `CCOC(=O)c1ccc(-c2ccc(C(=O)Nc3cccnc3)o2)cc1`, the B-score result is “inactive”. Then `OCCNc1nc2ccccc2n1-c1ncnc2sc3c(c12)CCC3`, with “inactive”. Regarding `CCCCCCCNc1nc(Cl)nc(NCCO)n1`, the B-score result is “inactive”. In the case of `CCN(CCn1cccn1)Cc1cn[nH]c1-c1ccc(OC)cc1F`, the B-score result is “inactive”. As to `O=C(Nc1cccc(Cl)c1N1CCOCC1)c1ccc2c(c1)OCCO2`, the B-score entry was “inactive”. The figure for `CCOc1ccc(Nc2nc(Cc3nnc(SCC(=O)c4ccc(C)cc4)o3)cs2)cc1` is 30 (active). The entry for `Cc1cc(S(=O)(=O)c2cc3ccc(O)c(C)c3oc2=O)ccc1F` is “inactive”; for `COc1ccc(C)cc1NC(=S)N1CCOCC1` it is “inactive”; for `O=C(c1ccco1)N1CCN(C(=O)C2CCCN(S(=O)(=O)c3cccc4nsnc34)C2)CC1` (configuration not stated) it is “inactive”. With `O=C(/C=C/c1ccc(Cl)c([N+](=O)[O-])c1)c1cccnc1`, the B-score entry is “inactive”. Then `N=c1c2c3c(sc2ncn1N)CCCCC3`, with 10 (active); and `CCOc1ccc(Br)cc1S(=O)(=O)Nc1ccc(C(=O)OC(C)C(=O)N(C)c2ccccc2)cc1` (configuration not stated), with “inactive”; and `CCOc1ccc(N2C(=O)/C(=C/c3ccc(C)o3)N(C)C2=S)cc1`, with “inactive”.

Regarding `CCCOc1ccc(Cn2ccnc2)cc1[N+](=O)[O-]`, the B-score result was “inactive”. For `O=[N+]([O-])c1cc(S(=O)(=O)CCCN2CCOCC2)ccc1F`, the B-score result is “inactive”. On to `O=C1c2cccc3cccc(c23)N1CN1CCN(c2ccccn2)CC1`, for which the B-score is 10 (active).

Consider `C[C@]12C=CC(=O)C=C1CC[C@@H]1[C@@H]2C(=O)C[C@@]2(C)[C@H]1CC[C@]2(O)C(=O)CO`, for which the B-score result is “inactive”. Regarding `COc1cc(NC(=O)NCC2CCN(Cc3ccc(C)cc3)CC2)cc(OC)c1OC`, the B-score result was “inactive”. Turning to `COC(=O)C(C)Sc1nc2c(c(=O)n(C)c(=O)n2C)n1Cc1cccc(C)c1` (configuration not stated), the B-score result was “inactive”.

As for `COc1ccc(-c2nnn(CC(=O)N(CCO)C(C(=O)NC3CCCC3)c3ccc(F)cc3)n2)cc1` (configuration not stated), the B-score result is “inactive”.

For the molecule `CCOc1ccc(S(=O)(=O)NCCCn2ccnc2)cc1NC(C)=O`, the B-score entry is “inactive”. Then `CCCCN(CC)C(=O)C1CCCN(S(=O)(=O)c2cccc3nsnc23)C1` (configuration not stated), with “inactive”. The entry for `COC(=O)c1ccc(C(=O)OC)c(NC(=S)N2CCN(c3cc(Cl)ccc3C)CC2)c1` is “inactive”; for `Cc1ccc(-c2nnn(CC(=O)N(Cc3ccco3)C(C(=O)NC(C)(C)C)c3ccncc3)n2)o1` (configuration not stated) it is “inactive”. As for `Cc1ccc(CN(CC(=O)NC2CCCCC2)C(=O)c2csnn2)cc1`, the B-score entry is “inactive”. For the molecule `CCOC(=O)NN1C(=O)c2ccccc2NC1c1ccccc1O` (configuration not stated), the B-score result was “inactive”.
